Inconclusive results are not listed. Unmarked numbers belong to inactive results. Calls follow the shape of the dose curve; as a rule, active = well fitted cell-killing curve with a large enough effect in the repeat runs; inconclusive = weak or mixed curves; inactive = flat fitted curve, though single readings scatter.

This note sets out measurements from PubChem BioAssay (Tox21).
% is scaled to controls: 0 for no effect and ±100 for the full control effect.

The nature of this assay: qHTS RealTime-Glo MT Cell Viability Assay in HepG2 cells - 16 hour (AID 1224885). Also: nearly all actives have a fitted effect of over 50% in size. Conditions: RealTime-Glo luminescence; series mostly up to 76.8 µM; activity change, negative = cytotoxic: at the top concentration. The source says: U.S. Tox21 Program National Center for Advancing Translational Sciences [NCATS] NIH Chemical Genomics Center [NCGC] U.S. Environmental Protection Agency [EPA] National Institutes of Environmental Health Sciences [NIEHS] National Toxicology Program [NTP] U.S. Food and Drug Administration [FDA] Tox21 Assay Overview: Measure of cell viability is critical in the cell-base assay. Analysis of cell viability is necessary for the characterization of cell responses to cytotoxic drugs and environmental stress. A RealTime-Glo MT Cell Viability Assay to monitor cell viability in real time of continues cell culture during 40 hours of compound treatment was used to screen Tox21 10K library compounds in HepG2 cells. The RealTime-Glo MT Cell Viability Assay is a nonlytic, homogeneous, bioluminescent method to measure cell viability in real time using a simple, plate-based method. The assay involves adding NanoLuc luciferase and a cell-permeant prosubstrate to cells in culture. Viable cells reduce the proprietary prosubstrate to generate a substrate for NanoLuc luciferase. This substrate diffuses from cells into the surrounding culture medium, where it is rapidly used by the NanoLuc Enzyme to produce a luminescent signal. The signal correlates with the number of viable cells, making the assay well suited for cytotoxicity studies.
Tox21 Assay Protocol Summary: The mixture of HepG2 cell suspension and reagents were dispensed at 600cells/6 ul/well in 1536-well tissue culture treated black solid bottom plates using a Multidrop dispenser. After the assay plates were incubated at a 37 C/5% CO2 incubator for 5 hours, 23 nL of compounds dissolved in DMSO, positive and negative controls was transferred to the assay plate by a pintool work station. The plates were incubated at 37 C for 40 hours. The luminescence intensity were measured at 0h, 8h, 16h, 24h, 32h and 40h time points using ViewLux plate reader during compound treatment.
In general terms: qHTS replaces the single test concentration by a dilution series.
As for `Cc1ccc(Br)cc1`, the “activity change, negative = cytotoxic” value is 0.102%.
Under `CCCCN1C(=O)c2ccccc2C1=O` stands -7.27%.
Consider `CCCCCCCCCCCCCCBr`, for which the “activity change, negative = cytotoxic” value was 2.98%.
For the compound `C=CCCCCCCCCOC(C)=O`, the “activity change, negative = cytotoxic” value was 4.62%.
The value for `O=C[C@@H](O)[C@H](O)[C@H](O)CO` was 1.84%.
Under `N=C(N)N` stands 0.808% [at 35.3 µM]; under `O=P(O)(O)C(O)(Cc1cccnc1)P(=O)(O)O`, 5.15% [at 35.3 µM].
The value for `COCCCOc1cc(C[C@@H](C[C@H](N)[C@@H](O)C[C@H](C(=O)NCC(C)(C)C(N)=O)C(C)C)C(C)C)ccc1OC` was 2% [at 35.3 µM]; that for `CCCCCCCCCCCCCCCC/C=C/C1CC(=O)OC1=O` (stereo not given) was 0.72% [at 35.3 µM].
`CCCc1ncc(C(=O)O)s1`: the “activity change, negative = cytotoxic” value is 1.42% [at 35.3 µM].
Under `CCCC(=O)CC` stands -1.09%; under `CCOC(=O)[C@H](CCc1ccccc1)N[C@H]1CS[C@H](c2cccs2)CN(CC(=O)O)C1=O`, 0.658% [at 35.3 µM].
The value for `CCOCCOCCOC(C)=O` was -0.0324%.
The value for `N=C(N)S(=O)O` was 0.162%; that for `COC(=O)C(c1ccccc1Cl)N1CCc2sccc2C1` (stereo not given) was -0.833% [at 35.3 µM]; that for `CC(=O)Nc1ccc(S(=O)(=O)Nc2cc(C)on2)cc1` was 5.34% [at 35.3 µM].
Turning to `O=C(O)P(=O)(O)O`, the “activity change, negative = cytotoxic” value was 0.845% [at 35.3 µM].
The value for `CCCC[O][Al]([O]CCCC)[O]CCCC` was 1.63%; that for `COC(=O)c1cc(Cl)c(NC(C)=O)cc1OC` was 4.35% [at 35.3 µM]; that for `O=C(c1ccccc1)c1cccc(O)c1` was -2.8%.
Under `Cc1nc2ccc(Cl)cc2[nH]1` stands 2.42%; under `NNC(=O)OCc1ccccc1`, -3.28%.
In the case of `CCC(=O)OCCOc1ccccc1`, the “activity change, negative = cytotoxic” value is -1.02%.
The value for `CCCCCCCCOCCC#N` was -3.05%.
Consider `CC(C)(C)C(=O)CC(=O)C(C)(C)C`, for which the “activity change, negative = cytotoxic” value is 2.72%.
Under `CCOC(=O)c1ccc(N(C)C)cc1` stands 1.16%; under `CC(C)=CCC/C(C)=C\C#N`, 4.12%; under `CN(C)c1ccncc1`, 1.61%.
The value for `Cc1cc(N)no1` was 2.9%; that for `CC(C)(C)C(=O)CCc1ccc(Cl)cc1` was -4.41%; that for `C=CCON/C(CCC)=C1\C(=O)CC(C)(C)C(C(=O)OC)=C1O` was 3.69%.
The value for `Cc1ccc(S(=O)(=O)NC(=O)NN2CC3CCCC3C2)cc1` (stereo not given) was 4.18% [at 35.3 µM]; that for `CC(=O)OC1CCC(C(C)(C)C)CC1` (stereo not given) was 0.648%; that for `Cc1nnc(C(=O)NC(C)(C)c2nc(C(=O)NCc3ccc(F)cc3)c(O)c(=O)n2C)o1` was 0.559% [at 35.3 µM].
On to `CCCCCCCCCCCC(C)=O`, for which the “activity change, negative = cytotoxic” value is 1.17%.
In the case of `CCCCN=C(N)N=C(N)N`, the “activity change, negative = cytotoxic” value is -0.569% [at 35.3 µM].
As for `CCCCCCC(=O)c1ccccc1`, the “activity change, negative = cytotoxic” value was 0.38%.
Under `COC(=O)c1ccc(C(=O)O)cc1` stands 0.298%; under `CC1(C)C(=O)C(C)(C)C1=O`, 0.744%; under `CN(C)CCc1c[nH]c2ccc(C[C@H]3COC(=O)N3)cc12`, 0.949% [at 35.3 µM].
